Reference: PubChem BioAssay AID686979 (National Center for Advancing Translational Sciences (NCATS), 2013)
In all, about 420,000 compounds went through this assay and about 50,000 (12%) were called active. Inconclusive results (about 26%) are left out. The entries come from a sample that favours actives as a whole. Unmarked numbers belong to inactive results. Calls follow the shape of the dose curve; as a rule, active = well fitted inhibition curve with a large enough effect; inconclusive = small, poorly fitted or top-dose-only effect; inactive = flat fitted curve, though single readings scatter.

Experiment: qHTS for Inhibitors of human tyrosyl-DNA phosphodiesterase 1 (TDP1): qHTS in cells in presence of CPT; also: nearly all actives have a fitted effect of over 55% in size
Conditions: chicken DT40 Tdp1-/-;hTDP1 cells + 20 nM CPT, ATP luminescence, 48 h; series mostly up to 46.2 µM; activity change, negative = growth inhibition: at the top concentration
Summary of the method: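 Cell growth measured by CellTiter-Glo luminescence after a minimum 48 h, 37 C compound exposure with 20 nM CPT in Tdp1-knockout DT40 cells stably expressing hTDP1, seeded 400/well; qHTS titration format.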
% is scaled to controls: 0 for no effect and ±100 for the full control effect; potency is read from the fitted curve at half-maximal effect.

| Structure (SMILES) | activity change, negative = growth inhibition | Potency |
| --- | --- | --- |
| CCOc1c(CNCc2ccc(C(=O)O)cc2)cccc1OC | 12.2% |  |
| CCOc1ccccc1NC(=O)C1=C(C)Nc2ncnn2C1c1ccc(NC(C)=O)cc1 (centres undefined) | -5.57% |  |
| COc1ccc(CN2C(=O)C(CC(=O)NCCN3CCOCC3)CC(C(=O)N(C(C)C)C(C)C)=C2C)cc1 (centres undefined) | -29.1% |  |
| Cc1ccccc1N(C(=O)Cc1cccs1)C(C(=O)NC1CCCCC1)c1cn(C)nc1C (centres undefined) | -25.4% |  |
| COc1ccccc1-n1c(CNC(=O)c2ccccc2)nnc1SCC(=O)Nc1nnc(C)s1 | -16.9% |  |
| c1ccc2c(CSCc3nc4ccccc4[nH]3)cccc2c1 |  | 16.4 µM (active) |
| N#CC1(NC(=O)COC(=O)Cc2n[nH]c(=O)c3ccccc23)CCCCC1 | -2.98% |  |
| COc1ccc(Cl)cc1NC(=O)NC(C)C(C)(C)C (centres undefined) | 18.8% |  |
| Cc1ccc(C)c(OCC(=O)N2CCN(C(=O)c3ccco3)CC2)c1 | -28.5% |  |
| COc1ccc(-n2ccn(CC(=O)Nc3ccc(C)c(C)c3)c(=O)c2=O)cc1OC | -3.68% |  |
| CCN(CC(=O)Nc1c(F)cccc1F)C(=O)Cc1cccs1 | 19.7% |  |
| COc1ccc(/C=C(\C#N)C(=O)OCC(=O)N(C)C2CCS(=O)(=O)C2)cc1 (centres undefined) | 19.1% |  |
| COc1ccc(NC(=O)C(C)N2c3cccc4cccc(c34)S2(=O)=O)c(OC)c1 (centres undefined) | -28.9% |  |
| CCc1ccc(NC(=O)CN2C(=O)COc3ccc(S(=O)(=O)N4CCCC4)cc32)cc1 | -26.2% |  |
| CN(Cc1ccccc1)C(=O)COC(=O)c1ccccc1Nc1ccccc1 | -0.608% |  |
| NC(=O)C1CC(=O)N(c2ccc(OCC(=O)NCc3ccccc3)cc2)C1 (centres undefined) | 2.53% |  |
| CC(C)NC(=S)Nc1cccc2cnccc12 | 0.573% |  |
| CCCOc1ccc(C(=O)Nc2ccc3oc(-c4cccc(Cl)c4Cl)nc3c2)cc1 |  | 8.2 µM (active) |
| COc1ccc(OC)c(NC(=O)CSc2nc(-c3ccccc3)cc(=O)[nH]2)c1 | -8.5% |  |
| CCCCN(C(=O)CCNC(=O)NC12CC3CC(CC(C3)C1)C2)c1c(N)n(CCCC)c(=O)[nH]c1=O | -12.9% |  |
| COc1ccc(-c2n[nH]c(C)c2-c2ccc(OC)c(OC)c2)c(O)c1 |  | 20.6 µM (active) |
| Cc1nc(-c2ccc(F)cc2)c(CC(=O)N(C)CC(=O)Nc2c(C)cccc2C)s1 | 0.646% |  |
| CN1CCN(C(CNC(=O)c2ccccc2F)c2ccc3c(c2)OCO3)CC1 (centres undefined) | 6.41% |  |
| O=C1C=C(c2ccccc2)CCC1 | -1.66% |  |
| O=C(NNC(=O)C(O)c1ccccc1)NC1CCCCC1 (centres undefined) | -10.7% |  |
| COc1ccccc1C(=O)OCC(=O)NCCNC(=O)COC(=O)c1ccccc1OC | 4.02% |  |
| Cc1cc(C)c(NC(=S)N2CCCC2C(=O)O)c(C)c1 (centres undefined) | -28.7% |  |

| Structure (SMILES) | activity change, negative = growth inhibition | Potency |
| --- | --- | --- |
| O=C(CNC(=O)c1ccccc1F)c1ccc(Br)cc1 | 11.2% |  |
| O=C(CCC1CCCN(Cc2ccc(O)c(Cl)c2)C1)NCc1ccccc1F (centres undefined) | -19% |  |
| C=CCn1c(CCc2ccc(OC(C)C)cc2)n[nH]c1=S | -29.5% |  |
| CC(C)NC(=O)N1CC[C@@]2(CCCN(C(=O)c3cccc(F)c3)C2)C1 | 2.88% |  |
| C=CCO/N=C/C1=C(O)C(C(=O)OC)C(C)(C)CC1=O (centres undefined) | 3.24% |  |
| CCN1CCCC1CNC(=O)c1ccc2c(c1)NC(=O)/C(=C\c1ccccc1F)S2 (centres undefined) |  | 18.4 µM (active) |
| CCOc1ncccc1C(=O)Nc1ccc2c(c1)OCCO2 | -27.3% |  |
| Cc1ccc(-c2nc3ccc(Cl)cn3c2Cc2ccccc2)cc1 |  | 20.6 µM (active) |
| CCNC(=S)N(CCN(CC)CC)Cc1cc2cc3c(cc2[nH]c1=O)OCO3 | -19.8% |  |
| COc1ccc(CNC(=O)C(C)NCc2ccccc2Cl)cc1 (centres undefined) |  | inactive |
| Cc1ccccc1/C=C\c1nc(O)c([N+](=O)[O-])c(=O)[nH]1 | 1.6% |  |
| Nc1ccc2c(c1)C(O)c1ccc(Cl)cc1-2 (centres undefined) | 9.47% |  |
| O=C(COC(=O)c1ccc(O)cc1O)NNC(=O)c1cccs1 | 2.24% |  |
| Cc1nn(C)cc1/C=C1\CCC/C(=C\c2cn(C)nc2C)C1=O |  | 15.8 µM (active) |
| O=C(Nc1nnc(S(=O)(=O)N2CCCc3ccccc32)s1)c1cccc(F)c1 |  | 16.4 µM (active) |
| COc1cc(NC(=O)c2cc(-c3ccc(F)cc3OC(C)C)n[nH]2)cc(OC)c1OC |  | 14.6 µM (active) |
| CCCCc1ccc(S(=O)(=O)NC(=O)C2(C)CCN2C(=O)c2c(C)noc2C)cc1 (centres undefined) | -16.1% |  |
| O=C(Cn1cnc2c(cnn2-c2ccc(F)cc2)c1=O)NCCc1ccccc1 | -16.9% |  |
| O=C(CNC(=O)COc1ccccc1)NCCc1ccccn1 | 25.9% |  |
| COc1ccc(CCNc2cc(N3CCN(C(=O)c4ccccc4OC)CC3)ccc2[N+](=O)[O-])cc1OC |  | 5.8 µM (active) |
| Cc1cccc(C)c1OCCN1CCOCC1 | 0.496% |  |
| O=C(COC(=O)C1(c2ccc(F)cc2)CCCC1)N1CCNC1=O | -1.2% |  |
| CC(C)(C)c1cc2cccnc2n1Cc1ccccc1 | -20.7% |  |
| CCCCNCCS(=O)(=O)NCc1ccccc1 | -3.55% |  |
| Cc1cc(NC(=O)Nc2c[nH]c(=O)[nH]c2=O)ccc1Br | -16.6% |  |
| Cc1cccc(CCNC(=O)Cn2ncc3c([nH]c4ccc(C)cc43)c2=O)c1 | 5.21% |  |
| O=C(O)c1ccc(/C=N/NC(=O)c2ccc(Br)cc2)cc1 | 0.528% |  |
